According to PubChem BioAssay (NCI):
This is part of a sample that, as a whole, favours compounds with a hit. Of some 79,000 tested, about 15% had one in any assay. Activity calls are given as the source filed them. No stated cut-off is given here; in the data, active means growth inhibition above about 70%; inactive means the rest.

Assays:
[1] = NCI Yeast Anticancer Drug Screen. Data for the mec2-1 strain (AID 157); conditions: S. cerevisiae mec2-1 strain, hits give high values
Outline: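 Mutant yeast (mec2-1) grown with compound; growth inhibition relative to vehicle control reported.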

[2] = NCI Yeast Anticancer Drug Screen. Data for the rad14 strain (AID 159);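 further: 0% = growth of vehicle-treated control cultures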; conditions: S. cerevisiae rad14 strain growth inhibition, hits give high values
Outline: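 DNA repair-defective yeast, compound-exposed; % growth inhibition derived by comparison with vehicle-treated controls.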

[3] = NCI Yeast Anticancer Drug Screen. Data for the sgs1 mgt1 strain (AID 161);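 further: 0% = growth of cultures given vehicle only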; conditions: S. cerevisiae sgs1 mgt1 strain, hits give high values
Outline: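 Compounds are added to genetically altered yeast, and growth is compared with cultures given vehicle alone to give percent inhibition.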

[4] = NCI Yeast Anticancer Drug Screen. Data for the CLN2oe strain (AID 163);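 further: 0% = growth of vehicle-only control cultures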; conditions: S. cerevisiae CLN2oe strain, hits give high values
Outline: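 Compounds are applied to yeast harbouring a defined cell-cycle control change; reduced growth compared with vehicle-treated controls gives the value.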

[5] = NCI Yeast Anticancer Drug Screen. Data for the cln2 rad14 strain (AID 165);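 further: 0% = growth equal to vehicle treated cultures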; conditions: S. cerevisiae cln2 rad14 strain, hits give high values
Outline: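 Readout is yeast growth inhibition versus vehicle-treated controls, using a strain with cln2 and rad14 alterations exposed to compound.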

[6] = NCI Yeast Anticancer Drug Screen. Data for the bub3 strain (AID 167); conditions: S. cerevisiae bub3 mutant strain, hits give high values
Outline: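 In this screen, a yeast mutant lacking normal mitotic checkpoint function is challenged with compound. Relative growth versus vehicle gives the inhibition value.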

[7] = NCI Yeast Anticancer Drug Screen. Data for the wt2 strain (AID 169);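 further: 0% = growth of vehicle-treated yeast cultures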; conditions: S. cerevisiae wt2 strain growth inhibition, hits give high values
Outline: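 Against vehicle-treated controls, the growth of yeast exposed to each compound was compared, and the inhibition was recorded.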

[8] = NCI Yeast Anticancer Drug Screen. Data for the mlh1 strain (AID 171);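 further: 0% = growth of vehicle-treated control cultures of the same strain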; conditions: S. cerevisiae mlh1 strain growth inhibition, hits give high values
Outline: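 Measured: yeast growth. Reference: vehicle-treated controls. Organism: strain with a defined alteration affecting DNA damage repair or cell cycle control, treated with compound.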

[9] = NCI Yeast Anticancer Drug Screen. Data for the sgs1 strain (AID 173);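 further: 0% = growth of vehicle-only control cultures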; conditions: S. cerevisiae sgs1 mutant, hits give high values
Outline: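 Each compound was added to cultures of the altered yeast strain. Growth was recorded, and inhibition was derived by comparison with vehicle controls.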

[10] = NCI Yeast Anticancer Drug Screen. Data for the mlh1 rad18 strain (AID 175); conditions: S. cerevisiae mlh1 rad18 strain growth inhibition, hits give high values
Outline: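 Genetically defined yeast (DNA repair-deficient) exposed to compounds; growth inhibition determined relative to vehicle.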

[11] = NCI Yeast Anticancer Drug Screen. Data for the rad18 strain (AID 177); conditions: S. cerevisiae rad18 mutant growth inhibition, hits give high values
Outline: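 Vehicle-treated cultures served as the baseline for scoring compound-induced growth inhibition in DNA-repair-mutant yeast.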

[12] = NCI Yeast Anticancer Drug Screen. Data for the wt1 strain (AID 149);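 further: 0% = growth of vehicle-treated wt1 cultures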; conditions: S. cerevisiae wt1 strain (SPY 50644) growth inhibition, hits give high values
Outline: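 wt1 strain grown with compound or vehicle; inhibition taken from the growth difference.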

[13] = NCI Yeast Anticancer Drug Screen. Data for the rad50EPP+ strain (AID 151);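 further: 0% = growth of vehicle-treated control cultures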; conditions: S. cerevisiae rad50 mutant strain, hits give high values
Outline: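 Vehicle-normalised growth inhibition; rad50EPP+ yeast strain, altered in DNA damage repair, compound-treated.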

[14] = NCI Yeast Anticancer Drug Screen. Data for the mgt1 strain (AID 153); conditions: S. cerevisiae mgt1 mutant growth inhibition, hits give high values
Outline: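 Vehicle-normalized growth inhibition is determined in mgt1 yeast, a strain selected for a defined alteration in DNA repair or cell cycle control.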

[15] = NCI Yeast Anticancer Drug Screen. Data for the rad50 strain (AID 155);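 further: 0% = growth of vehicle-only cultures of the same strain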; conditions: S. cerevisiae rad50 strain growth inhibition, hits give high values
Outline: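 DNA repair mutant yeast, compound exposure, growth read-out; inhibition is taken relative to vehicle.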

[16] = at 5.0 µM (retest, dose inferred, filed as 0.5)
[17] = at 50.0 µM (retest, dose inferred, filed as 5.0)

Measured: growth inhibition

c1cc(Nc2ccc3c(c2)OCO3)c2cc(C3CCCCC3)ccc2n1
inactive: [2]; at 1.2 µM 5% | [2]; at 3.7 µM 5% | [2]; at 11.0 µM 7% | [2]; at 33.0 µM 15% | [3]; [16] 0% | [3]; [17] 46% | [4]; at 1.2 µM 1% | [4]; at 3.7 µM 3% | [4]; at 11.0 µM -1% | [4]; at 33.0 µM 4% | [4]; at 100.0 µM 52% | [5]; [16] 40% | [5]; [17] 46% | [6]; at 1.2 µM -1% | [6]; at 3.7 µM -3% | [6]; [16] 10% | [6]; at 11.0 µM -2% | [6]; at 33.0 µM 8% | [7]; at 1.2 µM 0% | [7]; at 3.7 µM -1% | [7]; at 11.0 µM -2% | [7]; at 33.0 µM 0% | [8]; at 1.2 µM -1% | [8]; at 3.7 µM -1% | [8]; at 11.0 µM -2% | [8]; at 33.0 µM 2% | [9]; at 1.2 µM -1% | [9]; at 3.7 µM -2% | [9]; at 11.0 µM -7% | [9]; at 33.0 µM 5% | [10]; [16] 7% | [11]; at 1.2 µM -3% | [11]; at 3.7 µM -7% | [11]; at 11.0 µM -14% | [11]; at 33.0 µM -16%
active: [1]; at 100.0 µM 72% | [2]; at 100.0 µM 78% | [3]; at 50.0 µM 99.2% | [5]; at 50.0 µM 98.7% | [6]; [17] 98% | [6]; at 50.0 µM 98.6% | [6]; at 100.0 µM 74% | [7]; at 100.0 µM 81% | [8]; at 100.0 µM 82% | [9]; at 100.0 µM 86% | [10]; [17] 73% | [10]; at 50.0 µM 99.5% | [11]; at 100.0 µM 85%

Nc1nc(Nc2ccccc2)nc(Nc2ccccc2)n1
inactive: [12]; at 1.2 µM -3% | [12]; at 3.7 µM -10% | [12]; at 11.0 µM -12% | [12]; at 33.0 µM -15% | [13]; at 1.2 µM 1% | [13]; at 3.7 µM -6% | [13]; at 11.0 µM 21% | [13]; at 33.0 µM 28% | [13]; at 100.0 µM 50% | [14]; at 1.2 µM -1% | [14]; at 3.7 µM -7% | [14]; at 11.0 µM -3% | [14]; at 33.0 µM 2% | [15]; at 1.2 µM -6% | [15]; at 3.7 µM -10% | [15]; [16] 4% | [15]; at 11.0 µM -6% | [15]; at 33.0 µM 11% | [15]; [17] 7% | [1]; at 1.2 µM -1% | [1]; at 3.7 µM 1% | [1]; [16] -2% | [1]; at 11.0 µM -1% | [1]; at 33.0 µM -2% | [1]; [17] 21% | [2]; at 1.2 µM 5% | [2]; at 3.7 µM 1% | [2]; at 11.0 µM 1% | [2]; at 33.0 µM 36% | [3]; [16] 3% | [3]; [17] 66% | [4]; at 1.2 µM -7% | [4]; at 3.7 µM -6% | [4]; at 11.0 µM -6% | [4]; at 33.0 µM -3% | [5]; [16] -4% | [5]; [17] 8% | [6]; at 1.2 µM -4% | [6]; at 3.7 µM -3% | [6]; [16] -5% | [6]; at 11.0 µM -8% | [6]; at 33.0 µM 5% | [6]; [17] 32% | [7]; at 1.2 µM -15% | [7]; at 3.7 µM -8% | [7]; at 11.0 µM -7% | [7]; at 33.0 µM 66% | [8]; at 1.2 µM -6% | [8]; at 3.7 µM -2% | [8]; at 11.0 µM -3% | [8]; at 33.0 µM 35% | [9]; at 1.2 µM -10% | [9]; at 3.7 µM -3% | [9]; at 11.0 µM 6% | [9]; at 33.0 µM 57% | [10]; [16] 0% | [10]; [17] 58% | [11]; at 1.2 µM -1% | [11]; at 3.7 µM 5% | [11]; at 11.0 µM 2% | [11]; at 33.0 µM 31%
active: [12]; at 100.0 µM 81% | [14]; at 100.0 µM 92% | [15]; at 50.0 µM 93.5% | [15]; at 100.0 µM 93% | [1]; at 50.0 µM 85.8% | [1]; at 100.0 µM 81% | [2]; at 100.0 µM 95% | [3]; at 50.0 µM 94% | [4]; at 100.0 µM 87% | [5]; at 50.0 µM 81.2% | [6]; at 50.0 µM 91.5% | [6]; at 100.0 µM 95% | [7]; at 100.0 µM 96% | [8]; at 100.0 µM 97% | [9]; at 100.0 µM 97% | [10]; at 50.0 µM 96.5% | [11]; at 100.0 µM 96%

CC[C@@]1(OC(=O)CN(C)C)C(=O)OCc2c1cc1n(c2=O)Cc2cc3ccccc3nc2-1
inactive: [12]; at 1.2 µM -1% | [12]; at 3.7 µM 1% | [12]; at 11.0 µM 23% | [13]; at 1.2 µM 42% | [14]; at 1.2 µM -1% | [14]; at 3.7 µM 1% | [14]; at 11.0 µM 32% | [1]; at 1.2 µM 2% | [1]; at 3.7 µM 23% | [1]; [16] 53% | [2]; at 1.2 µM 2% | [2]; at 3.7 µM 8% | [2]; at 11.0 µM 44% | [3]; [16] 38% | [4]; at 1.2 µM -7% | [4]; at 3.7 µM 2% | [4]; at 11.0 µM 31% | [5]; [16] 15% | [6]; at 1.2 µM -7% | [6]; at 3.7 µM -9% | [6]; [16] -3% | [6]; at 11.0 µM 41% | [7]; at 1.2 µM -1% | [7]; at 3.7 µM 10% | [7]; at 11.0 µM 28% | [8]; at 1.2 µM 0% | [8]; at 3.7 µM 2% | [8]; at 11.0 µM 42% | [9]; at 1.2 µM 6% | [9]; at 3.7 µM 28% | [10]; [16] 36% | [11]; at 1.2 µM 1% | [11]; at 3.7 µM 12% | [11]; at 11.0 µM 60%
active: [12]; at 33.0 µM 85% | [12]; at 100.0 µM 93% | [13]; at 3.7 µM 79% | [13]; at 11.0 µM 92% | [13]; at 33.0 µM 95% | [13]; at 100.0 µM 97% | [14]; at 33.0 µM 90% | [14]; at 100.0 µM 97% | [15]; at 1.2 µM 81% | [15]; at 3.7 µM 95% | [15]; [16] 95% | [15]; at 11.0 µM 96% | [15]; at 33.0 µM 96% | [15]; [17] 97% | [15]; at 50.0 µM 96.8% | [15]; at 100.0 µM 97% | [1]; at 11.0 µM 89% | [1]; at 33.0 µM 94% | [1]; [17] 96% | [1]; at 50.0 µM 99% | [1]; at 100.0 µM 97% | [2]; at 33.0 µM 87% | [2]; at 100.0 µM 95% | [3]; [17] 95% | [3]; at 50.0 µM 93.6% | [4]; at 33.0 µM 73% | [4]; at 100.0 µM 87% | [5]; [17] 89% | [5]; at 50.0 µM 79.8% | [6]; at 33.0 µM 90% | [6]; [17] 93% | [6]; at 50.0 µM 93.7% | [6]; at 100.0 µM 96% | [7]; at 33.0 µM 84% | [7]; at 100.0 µM 93% | [8]; at 33.0 µM 90% | [8]; at 100.0 µM 96% | [9]; at 11.0 µM 82% | [9]; at 33.0 µM 94% | [9]; at 100.0 µM 96% | [10]; [17] 94% | [10]; at 50.0 µM 97.2% | [11]; at 33.0 µM 92% | [11]; at 100.0 µM 96%
